Here are results for 16 compounds from PubChem BioAssay (NCATS).

Inconclusive results are not listed. Activity calls are given as the source filed them. The call rests on the fitted dose curve; in most records, active means well fitted inhibition curve with a large enough effect; inconclusive means small, poorly fitted or top-dose-only effect; inactive means flat fitted curve, though single readings scatter.

Assay in all cases: qHTS profiling for inhibitors of Plasmodium falciparum proliferation (AID 504749); further: nearly all actives have a fitted effect of over 60% in size
What all share (settings): P. falciparum in erythrocytes, SYBR Green DNA, 72 h; series mostly up to 28.7 µM

Test [1] has as its system CP256. The essentials:
(§1)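 SYBR Green fluorescence (ex 485 nm, em 535 nm) reports parasite DNA after 72 h compound exposure of infected red cells at 0.3% parasitemia, 2.5% hematocrit; signal normalized to 0.29 uM artemisinin and vehicle wells.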

Test [2] relates to CP260. In a few lines:
as §1

The subject of test [3] is CP262. The essentials: as §1
Test [4] deals with CP265. The essentials:
as §1

For test [5], the system named is CP266. The essentials: as §1
Test [6] deals with CP268. The essentials:
as §1

Test [7] deals with CP269. The essentials: as §1
The test system of test [8] is CP286. The essentials:
as §1

Test [9] deals with CP291. In a few lines:
as §1

Test [10] concerns CP297. The essentials:
as §1
Potency means the concentration at half of the fitted maximal effect.

As to `C[C@H]1C[C@@H]2[C@@H]([C@@H](O)C[C@@]3(C)[C@H]2CC[C@]3(O)C(=O)CO)[C@@]2(C)C=CC(=O)C=C12`, the Potency result in [1], in [2], in test [3], in test [4], in test [5] and in [6] was “inactive” in each case. Also, the Potency result in [7], in [8] and in test [9] was “inactive” in each case.

As for `CC1(C)O[C@@H]2C[C@@H]3[C@H]4C[C@@H](F)C5=CC(=O)C=C[C@]5(C)[C@@]4(F)[C@@H](O)C[C@]3(C)[C@]2(C(=O)CO)O1`, the Potency entry in test [1], in [2], in test [3], in test [4] and in [8] was “inactive” in each case.

Turning to `CCC1=C[C@@H]2CN(C1)Cc1c([nH]c3ccccc13)[C@@](C(=O)OC)(c1cc3c(cc1OC)N(C)[C@@H]1[C@@](O)(C(=O)OC)[C@H](OC(C)=O)[C@]4(CC)C=CCN5CC[C@]31[C@@H]54)C2`, the Potency was 2000 nM (active) in test [1]; 2820 nM (active) in test [2]; 3010 nM (active) in test [3]; 2000 nM (active) in test [4]; 4260 nM (active) in test [5]; 3380 nM (active) in test [6]. Besides, the Potency in [7] is 1900 nM (active); in test [8], 2000 nM (active); in test [9], 3010 nM (active); in test [10] it was 3790 nM (active).

As for `COc1c(N2C[C@@H]3CCCN[C@H]3C2)c(F)cc2c(=O)c(C(=O)O)cn(C3CC3)c12`, the Potency result in test [1], in [2], in test [3], in test [4], in test [5] and in test [7] was “inactive” throughout. Besides, the Potency entry in [8], in test [9] and in test [10] was “inactive” in each case.

Consider `CN1c2cc(O)c(N=NC(N)=O)cc2CC1S(=O)(=O)O` (configuration not stated), for which the Potency entry in test [1], in test [2], in test [3], in test [4], in test [5] and in test [6] was “inactive” each time. Further, the Potency entry in test [7], in test [8], in test [9] and in test [10] was “inactive” in each case.

`O=c1[nH]c(=O)n(C2CCCO2)cc1F` (configuration not stated): the Potency entry in test [1], in test [2], in [3], in test [4], in test [5] and in test [6] was “inactive” each time. In addition, the Potency result in [7], in [8], in test [9] and in [10] was “inactive” each time.

Take `COC(=O)C1=C(C)NC(C)=C(C(=O)OCCN2CCN(C(c3ccccc3)c3ccccc3)CC2)C1c1cccc([N+](=O)[O-])c1` (configuration not stated): the Potency in test [1] is 3550 nM (active); in [2], 2510 nM (active); in [3], 4780 nM (active); in [5] it was 6750 nM (active); in [6], 4780 nM (active); in [7], 4260 nM (active). The Potency in [8] is 2510 nM (active); in [9], 4780 nM (active); in [10] it was 4260 nM (active).

As for `COc1cc(C(=O)NS(=O)(=O)c2ccccc2C)ccc1Cc1cn(C)c2ccc(NC(=O)OC3CCCC3)cc12`, the Potency entry in test [1], in test [2], in [3], in test [4], in [5] and in [6] was “inactive” in each case. Further, the Potency result in test [8] and in test [9] was “inactive” throughout.

Take `Nc1ccn([C@@H]2O[C@H](CO)[C@H](O)C2(F)F)c(=O)n1`: the Potency in test [1] is 1580 nM (active); in test [2], 3980 nM (active); in [3], 2690 nM (active); in test [4] it was 3980 nM (active); in [5] it was 4780 nM (active); in test [6] it was 6010 nM (active). Further, the Potency was 4780 nM (active) in test [7], 3980 nM (active) in test [8], 4260 nM (active) in test [9] and 6750 nM (active) in [10].

In the case of `O=C(O)CO.[NH2-].[NH2-].[Pt+2]`, the Potency result in test [1], in test [2], in test [3], in test [4], in [5] and in test [6] was “inactive” throughout. Also, the Potency result in [7], in test [8], in test [9] and in test [10] was “inactive” in each case.

For the compound `COC(=O)C[C@](O)(CCCC(C)(C)O)C(=O)O[C@@H]1C(OC)=C[C@]23CCCN2CCc2cc4c(cc2[C@H]13)OCO4`, the Potency in test [1] was 31.6 nM (active); in test [2], 28.2 nM (active); in test [3], 33.8 nM (active); in [4] it was 31.6 nM (active); in test [6], 37.9 nM (active); in test [7] it was 33.8 nM (active). Moreover, the Potency in [8] is 28.2 nM (active); in test [9], 33.8 nM (active); in test [10], 16.9 nM (active).

For the compound `CC[C@H]1CN2CCc3cc(OC)c(OC)cc3[C@H]2C[C@@H]1C[C@@H]1NCCc2cc(OC)c(OC)cc21`, the Potency was 355 nM (active) in test [1]; 126 nM (active) in test [2]; 757 nM (active) in [3]; 447 nM (active) in test [4]; 675 nM (active) in test [5]; 426 nM (active) in test [6]. The Potency in [7] was 301 nM (active); in [8], 158 nM (active); in test [9] it was 269 nM (active); in [10], 379 nM (active).

As for `Nc1ccn([C@@H]2CS[C@H](CO)O2)c(=O)n1`, the Potency entry in test [1], in [2], in test [3], in test [4], in [5] and in test [6] was “inactive” throughout. Moreover, the Potency entry in test [7], in test [8], in [9] and in test [10] was “inactive” throughout.

With `CC=CC1=C(C(=O)O)N2C(=O)[C@H](NC(=O)[C@H](N)c3ccc(O)cc3)[C@@H]2SC1`, the Potency entry in [1], in test [2], in test [3], in test [4], in test [5] and in test [6] was “inactive” throughout. The Potency entry in [7], in test [8], in test [9] and in test [10] was “inactive” throughout.

`CC(C)(C)NC(=O)[C@H]1CN(Cc2cccnc2)CCN1C[C@@H](O)C[C@@H](Cc1ccccc1)C(=O)N[C@H]1c2ccccc2C[C@H]1O`: the Potency result in [3] was “inactive”. The Potency was 13500 nM (active) in test [7] and 15100 nM (active) in [9].

Take `Nc1ccc(S(=O)(=O)Nc2ncccn2)cc1`: the Potency entry in test [1], in [2], in test [3], in [4], in test [5] and in test [6] was “inactive” in each case. Also, the Potency result in [7], in [8], in test [9] and in [10] was “inactive” in each case.
